From the supplement of paper PMC6555819

Experiments:
Experiment in all cases: PBM binding z-score (relative to random genomic background probes); higher = stronger binding; sequences stand for … in GC…GCGATTGACAGCGTAGAATGAAGG
[1] = tested on: RARb homodimer (NR concentration 270 nM)
How it was run: (§1)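 For binding z-scores, the reference was random background probes on custom Agilent 4×180K protein-binding microarrays. These arrays were incubated 1 h with ligand-free nuclear receptor dimers in PBS pH 7.4, 2% milk, 0.02% Triton X-100, 1 mM DTT, 0.2 mg/mL BSA and 0.4 mg/ml salmon testes DNA. Fluorescence was scanned after antibody detection of each partner (one per run) and regression-normalized.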

[2] = tested on: RARg:RXRa (NR concentration 270 nM, RXRa partner concentration 90 nM)
How it was run: as §1

[3] = tested on: RARg homodimer (NR concentration 270 nM)
How it was run: as §1

[4] = tested on: RXRa DBDmut IVT, anti-RXR (DBD mutation: RXRa K156A/R161A, NR concentration 90 nM)
How it was run: as §1

[5] = tested on: RXRa homodimer (NR concentration 180 nM)
How it was run: as §1

[6] = tested on: THRa:RXRa (NR concentration 90 nM, RXRa partner concentration 90 nM)
How it was run: as §1

[7] = tested on: THRa homodimer (NR concentration 90 nM)
How it was run: as §1

[8] = tested on: VDR homodimer (NR concentration 270 nM)
How it was run: as §1

| Sequence | PBM binding z-score [1] | PBM binding z-score [2] | PBM binding z-score [3] | PBM binding z-score [4] | PBM binding z-score [5] | PBM binding z-score [6] | PBM binding z-score [7] | PBM binding z-score [8] |
| --- | --- | --- | --- | --- | --- | --- | --- | --- |
| CGTCCAAGGTCCGAGAGGTCAGTGAATGCCGAGT | 3.86 | 3.1 | 3.53 | 1.19 | 2.4 | 2.67 | 1.18 | 2.95 |
| TCTAGCAGGGCAGAGGGTCACTCAAGAGGTACGG | 2.89 | 3.12 | 2.36 | -0.00739 | 2.68 | 1.6 | -0.329 | 0.66 |
| CCTTACGGGTCGAGGTTATAGCACGGGTGGTACG | 1.42 | 1.78 | 1.16 | -0.662 | 2.5 | 1.84 | 0.377 | 0.977 |
| CGAACTTGGTCAAGGACAGTGAATCTCCGCACGC | 0.692 | 0.479 | 1.1 | 0.243 | 0.275 | 1.89 | 1.37 | -0.254 |
| CATACAGGGTCAGCTAGGCCAGTGTAGGGACGGC | 3.34 | 4.2 | 4.67 | 1.57 | 3.89 | 3.07 | 0.856 | 1.07 |
| ATCTGTAGGTTAAGGGTCATTCAGGTTGGTTCGC | 4.02 | 5.03 | 3.89 | 2.02 | 6.57 | 3.69 | 2.07 | 4.28 |
| TCTATTAGTTCATTAGGGCAACCGAAACAGCGGA | 2.52 | 2.4 | 2.37 | 3.46 | 1.12 | 1.45 | 0.899 | 3 |
| CGTCAAAGTTCAAGGTATCGTAACAGAAAGCAGC | 3.49 | 4.96 | 5.95 | 4.18 | 3.95 | 1.94 | -0.0941 | 3.17 |
| CGTCAAAGTTCAACTAGGGTAACGTAAAGCACGC | 4.3 | 5.87 | 6.62 | 4.69 | 5.44 | 5.14 | 0.583 | 4.44 |
| GCTGCTAAGTCAACTGATGGTCAGCTAAAGCTCG | 0.11 | 0.204 | -0.211 | 0.184 | -0.0847 | -0.519 | -1.1 | -1.02 |
| ACAGACAGATGATGAAGGTAACTCAGGCTATCAT | 0.176 | 0.199 | 0.513 | -0.152 | 0.225 | 0.742 | 0.192 | 0.335 |
| CAAACTAGGTGACGAAAGGTCAAAGTCGAATGAC | 4.9 | 6.2 | 6.26 | 1.41 | 7.46 | 4.22 | 1.33 | 2.22 |
| CCAACTAGGTCACCGGAAGGTCAAAGTCCGCATG | 5.63 | 8.38 | 7.43 | 2.32 | 7.28 | 4.43 | 3.16 | 3.75 |
| ATCTAAAGGTCGTGAGGTGAGTATACAGAAAGGC | 3.14 | 4.55 | 4.01 | 2.22 | 5.37 | 3.44 | 1.84 | 1.7 |
| ATCGAAAGGTCGAAGGTGAGTATGCCCACCCGAA | 2.54 | 4.34 | 3.76 | 1.32 | 5.13 | 2.04 | -0.289 | 0.413 |
| GCATATAGGCAATACAAGGTGAAAGTCCGATTGT | 0.688 | 0.477 | 0.305 | 0.168 | 0.621 | 3.17 | 0.6 | -0.0976 |
| AGAACGAGGGCACGCTGAGTTGAGAGCAGAGTAG | 1.24 | 2.01 | 2.05 | 1.81 | 1.57 | 1.95 | -0.054 | 1.29 |
| TGAATAAGGTTAAAGATCAGGGAACGTGGCGTCG | 1.04 | 2.51 | 1.72 | 0.599 | 3.39 | 2.48 | 0.616 | 0.301 |
| CCGACTGGGGCAAAGGGTACCATACTCAGTACGA | 0.849 | 0.946 | 0.506 | -0.546 | 0.731 | 0.31 | -0.963 | 0.0229 |
| ACTCGGAGGACAAAGGTCAGAGTTACGCCAGTGA | 4.32 | 5.86 | 4.91 | 1.63 | 4.97 | 3.59 | 0.845 | 0.984 |
| GCTAGTTGGTCAGTGAAAGGTCACACACCGGTCG | 4.96 | 5.66 | 4.94 | 0.305 | 5.62 | 3.42 | 1.71 | 1.73 |
| CGTCCAAGGTCATAGGAGGTCGGTGAAGACAGAT | 4.09 | 6.01 | 6.48 | 3.77 | 6.13 | 4.77 | 2.45 | 3.77 |
| CCGAATGGGGCAAAGGTTACCATACTCAGTACGA | 2.37 | 3.65 | 1.72 | 0.549 | 4.27 | 1.86 | -0.191 | 0.204 |
| ACTTACGGGTCAACGAGGTTATAGTACGCGTATA | 3.9 | 5.7 | 5.01 | 2.85 | 6.32 | 4.14 | 1.34 | 4.38 |
| CGAACTAGGTCAGAACTGGACAGTGAAGGATGAT | 1.62 | 2.49 | 3.05 | 0.459 | 1.3 | 1.13 | -0.298 | 0.221 |
| GCTGCTAGGTCAACGGATGGTCAGCTAAAGCTCG | 3.51 | 4.98 | 5.24 | 1.17 | 2.82 | 2.51 | 0.887 | 0.0371 |
| CCAGACAGGTGAAAGGGAACTCAGTCTGGTACGC | 0.101 | 0.15 | 0.299 | -0.242 | 0.59 | 0.0918 | -0.374 | 0.0555 |
| GCACATAGGTAATACAAGGTGAAAGTCCGATTGT | 0.838 | 0.572 | 0.547 | 0.115 | 0.869 | 4.19 | 1.02 | -0.0736 |
